Shown are actives, neighbours in structure and some others; about 0.93% of the full set was active somewhere.
HIV TAR-Tat: HIV-1 TAR-Tat binding disruption; HIV-1 TAR RNA, Tat peptide displacement FRET; stronger effect = higher value; z-score (concentration not given with the values); 100,000 compounds, 0.6% hits; AID 1259389; active = z-score of 3 or more in at least 2 runs
CDC25B CDK2 inh: human CDC25B-CDK2/CyclinA binding inhibition; z-score (no concentration beside the values); HTRF CDC25B-CDK2/CyclinA binding, anti-His/anti-Flag; stronger effect = higher value; AID 1259370; 94,000 compounds, 0.72% hits; in the data active = z-score above about 3.2
* = called active by the depositor; ! = a repeat was not active.

Screening O=C(O[C@@H]1Cc2c(O)cc(O)cc2O[C@@H]1c1cc(O)c(=O)c2c(O)c(O)cc([C@H]3Oc4cc(O)cc(O)c4C[C@H]3OC(=O)c3cc(O)c(O)c(O)c3)c2c1)c1cc(O)c(O)c(O)c1 returned HIV TAR-Tat 26*.
CCNc1nc2[nH]c(=O)cc(O)c2s1 was read as HIV TAR-Tat -0.15 and CDC25B CDK2 inh 11*.
Screening O=S(=O)(c1cc(-c2noc(C3CC3)n2)cs1)N1CCN(c2cccc(Cl)c2)CC1 returned HIV TAR-Tat 0.47.
Screening O[C@@H]1C=CO[C@@H]2COC(c3ccccc3)O[C@@H]12 (some centres not stated) returned CDC25B CDK2 inh -1.1.
`CCCN1CCN(c2nnc(-n3cccc3CNc3cccc(F)c3)s2)CC1` gave HIV TAR-Tat 0.83.
For CCn1nc(C)c(CCNC(=O)CCc2c(C)nn(-c3ccc(N4CCOCC4)nn3)c2C)c1C the results were HIV TAR-Tat -0.17.
For COc1ccc(CCNC(=S)NC2CC3C=CC2C3)cc1OC (configuration not stated) the results were CDC25B CDK2 inh -0.99.
`CCc1ccc(-c2[nH]nc3c2C(c2cccs2)C2=C(CC(C)(C)CC2=O)N3)cc1` (configuration not stated) gave HIV TAR-Tat -0.6 and CDC25B CDK2 inh -0.05.
For CCn1cnc2cc(NCc3cccc(Br)c3)ccc21 the results were HIV TAR-Tat 0.37 and CDC25B CDK2 inh 13*.
O=C(O)c1ccc2c(c1)[C@@H]1C=CC[C@@H]1[C@H](c1cccc(C(F)(F)F)c1)N2 was read as CDC25B CDK2 inh -0.52.
NCCc1ccc(O)c(O)c1 was read as HIV TAR-Tat 25* and CDC25B CDK2 inh -0.08.
`CCCC(CCC)C(=O)Nc1c(C(=O)N2CCN(c3ncccn3)CC2)oc2ccccc12` gave HIV TAR-Tat -0.93 and CDC25B CDK2 inh 0.38.
CCc1ccccc1NS(=O)(=O)c1cn(C)c(C)n1 was read as HIV TAR-Tat 1.6.
O=C1C=CC2=C3c4cc(O)c(O)cc4CC3(O)COC2=C1O (configuration not stated) was read as HIV TAR-Tat 20*.
`CCN(CC)S(=O)(=O)c1c(C)nn(S(=O)(=O)c2cc(OC)ccc2OC)c1C` gave HIV TAR-Tat 0.99.
CCN(CC)C(=O)c1oc2ccccc2c1NC(=O)c1ccc2c(c1)OCO2 was read as HIV TAR-Tat 7*.
CN1CSC2=C(C#N)C(c3cccc(OCc4ccccc4)c3)CC(=O)N2C1 (configuration not stated) was read as HIV TAR-Tat -1.9 and CDC25B CDK2 inh 3.4*.
Screening CC1CCC(NC(=O)C2(C)Cn3c(cc4occc43)C(=O)N2CCN(C)C)CC1 (configuration not stated) returned HIV TAR-Tat 2.5.
N#Cc1nc(/C=C/c2ccc(Cl)cc2)oc1N1CCNCC1 was read as HIV TAR-Tat 2 and CDC25B CDK2 inh 0.07.
Screening N#Cc1nc(-c2ccc(COc3ccc(Cl)cc3)o2)oc1NCCCN1CCOCC1 returned HIV TAR-Tat 0.04 and CDC25B CDK2 inh -0.9.
CCOC(=O)N1CCN(c2cc(NCCCC(=O)O)c3c4c(onc24)-c2ccccc2C3=O)CC1 was read as HIV TAR-Tat 0.69 and CDC25B CDK2 inh -0.95.
CC1CC(=O)Nc2cc(S(=O)(=O)Nc3cccc(Cl)c3)ccc2S1 (configuration not stated) was read as HIV TAR-Tat 1.4.
Cc1nnc2c(N3CCN(c4ccc(F)cc4)CC3)nc3ccccc3n12 was read as HIV TAR-Tat 1.5 and CDC25B CDK2 inh -0.59.
O=C(Cc1scnc1-c1cccs1)N1CCN(c2ncccn2)CC1 was read as HIV TAR-Tat -0.29 and CDC25B CDK2 inh -2.4.
For O=C(N[C@@H](Cc1ccccc1)C(=O)CCl)OCc1ccccc1 the results were HIV TAR-Tat 0.24 and CDC25B CDK2 inh -2.2.
For O=C(CC1=NS(=O)(=O)c2ccccc2N1)Nc1ccc2c(c1)OCCO2 the results were HIV TAR-Tat 1.3.
`CC(=O)Nc1ccc(S(=O)(=O)[C@H]2CS(=O)(=O)C[C@@H]2NC2CCCCC2)cc1` gave HIV TAR-Tat -0.86 and CDC25B CDK2 inh -1.6.
`Cc1cc(C)c2oc(C(=O)Nc3sc4c(c3C(=O)NCc3ccco3)CCC4)cc(=O)c2c1` gave HIV TAR-Tat -0.05 and CDC25B CDK2 inh -1.2.
Screening CCOC(=O)C1=C(C(=O)OCC)SC(=C2C(=S)C(C)(C)Nc3ccc(C)cc32)S1 returned HIV TAR-Tat 1.2 and CDC25B CDK2 inh 19*.
`Cc1cc2c3c([nH]c2cc1S(=O)(=O)Nc1ccc(S(N)(=O)=O)cc1)CCCC3=O` gave HIV TAR-Tat 11*.
`COc1ccc(N2CSC3=C(C#N)C(c4cc(Br)ccc4OC)CC(=O)N3C2)cc1` (configuration not stated) gave HIV TAR-Tat -0.71 and CDC25B CDK2 inh 5.4*.
Screening Nc1ccc(-c2nc3ccc(-c4nc5ccc(N)cc5[nH]4)cc3[nH]2)cc1 returned CDC25B CDK2 inh 9.9.
`CNC(=S)Nc1ccc(F)cc1` gave CDC25B CDK2 inh -1.5.
CCN(CC)c1ccc(NC(=O)CSc2ccsc2[N+](=O)[O-])c(C)c1 was read as HIV TAR-Tat 12* and CDC25B CDK2 inh 3.8.
`CCN(CC)CCn1c(C)c(C)c2c1ncn1nc(-c3ccccc3Br)nc21` gave HIV TAR-Tat 1.3 and CDC25B CDK2 inh -1.8.

High-throughput results (PubChem BioAssay)
